This is an account of results in PubChem BioAssay AID694 (Emory University Molecular Libraries Screening Center, 2007).

For the assay, the target named is Estrogen receptor (Homo sapiens) (UniProt P03372). Put plainly: ERα coactivator peptide binding inhibitors, primary screen, biochemical, LOPAC library, TR-FRET (AID 694).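 Further: receptor was agonist-bound with estradiol present during the assay.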 The conditions noted are these: TR-FRET ERalpha-coactivator peptide binding, stronger effect = higher value. A general note: Time-resolved FRET reads energy transfer from a long-lived donor to a nearby acceptor.

The whole screen tested about 1,300 compounds, of which about 25 (2%) were called active. How the calls were made is not given here. For the sample, actives were picked, then their nearest neighbours and some compounds at random.

Sequence of Estrogen receptor (Homo sapiens) (P03372 whole entry, looked up): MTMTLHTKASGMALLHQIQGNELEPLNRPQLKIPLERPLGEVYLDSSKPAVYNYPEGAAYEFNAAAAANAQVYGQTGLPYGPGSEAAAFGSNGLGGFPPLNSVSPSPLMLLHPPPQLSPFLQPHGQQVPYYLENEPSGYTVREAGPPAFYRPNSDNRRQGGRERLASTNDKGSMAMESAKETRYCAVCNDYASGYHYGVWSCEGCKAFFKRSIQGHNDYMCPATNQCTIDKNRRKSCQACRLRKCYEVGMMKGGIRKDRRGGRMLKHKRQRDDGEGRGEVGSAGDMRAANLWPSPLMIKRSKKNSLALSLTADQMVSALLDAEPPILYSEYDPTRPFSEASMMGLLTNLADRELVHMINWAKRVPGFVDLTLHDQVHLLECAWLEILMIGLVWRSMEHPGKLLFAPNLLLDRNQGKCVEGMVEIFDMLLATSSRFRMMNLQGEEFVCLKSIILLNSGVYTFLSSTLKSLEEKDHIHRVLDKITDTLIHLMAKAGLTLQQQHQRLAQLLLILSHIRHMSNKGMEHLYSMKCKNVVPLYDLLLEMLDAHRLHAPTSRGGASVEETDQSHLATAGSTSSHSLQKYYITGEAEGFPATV

A word on the inhibition: it is the relative decrease from the control value, in per cent. On to `Nc1ncn([C@@H]2O[C@H](CO)[C@@H](O)[C@H]2O)c(=O)n1`, for which the inhibition (at 45 µM) was -1.93% (inactive) and the inhibition (inhibition, at 15 µM) turned out to be -4.32%.
On the same counts, the results for `CN[C@H]1CC[C@@H](c2ccc(Cl)c(Cl)c2)c2ccccc21` are 4.49% (inactive) and 4.91%.
Turning to `O=[N+]([O-])c1cccc2c(Br)[nH]nc12`, the inhibition runs as follows: (at 45 µM) -0.31% (inactive); (inhibition, at 15 µM) -5.48%.
On to `Nn1nnc2ccccc21`, for which the inhibition is -3.33% (inactive) (at 45 µM) and -2.11% (inhibition, at 15 µM).
For the compound `C/C=C1\C(=O)CC2C3CCC4=CC(=O)CC[C@]4(C)C3CC[C@]12C` (stereo not given in full), the inhibition (at 45 µM) is -2.62% (inactive) and the inhibition (inhibition, at 15 µM) turned out to be -5.45%.
With `Cc1c(C)c2c(c(C)c1O)CCC(C)(CN1CCN(c3cc(N4CCCC4)nc(N4CCCC4)n3)CC1)O2` (stereo not given), the inhibition runs as follows: (at 45 µM) -11.9% (inactive); (inhibition, at 15 µM) -0.19%.
Regarding `N#C/C(=C\c1ccc(O)c(O)c1)C(=O)c1ccc(O)c(O)c1`, the inhibition was 59.5% [fluorescence artefact?] (active) (at 45 µM) and 57.3% (inhibition, at 15 µM).
On the same counts, the results for `CCN1CCc2nc(N)oc2CC1` are -3.72% (inactive) and -5.11%.
On the same counts, the results for `Cn1cnc2c(NCc3ccccc3)nc(NCCO)nc21` are 3.75% (inactive) and 1.76%.
On the same counts, the results for `COc1ccccc1N1CCN(CCCNc2c(C)c(=O)n(C)c(=O)n2C)CC1` are -0.24% (inactive) and 1.69%.
`O=C(O)CCC(NC(=O)c1ccccc1C(=O)O)C(=O)O` (stereo not given): the inhibition runs as follows: (at 45 µM) -0.22% (inactive); (inhibition, at 15 µM) 0.4%.
Take `COc1ccc2c(c1)c(CC(=O)N1CCOCC1)c(C)n2C(=O)c1ccc(Cl)cc1`: the inhibition is 2.58% (inactive) (at 45 µM) and 0.53% (inhibition, at 15 µM).
Turning to `NCCCS(=O)(=O)O`, the inhibition (at 45 µM) was -5.28% (inactive) and the inhibition (inhibition, at 15 µM) was found to be -0.89%.
Turning to `CN1CCc2c(cc(O)c(O)c2Cl)C(c2cccc(Cl)c2)C1` (stereo not given), the inhibition reads like this: (at 45 µM) 7.51% (inactive); (inhibition, at 15 µM) 4.56%.
As to `COc1ccccc1N1CCN(CCN(C(=O)c2ccc(I)cc2)c2ccccn2)CC1`, the inhibition is 10.1% (inactive) (at 45 µM) and 2.05% (inhibition, at 15 µM).
On the same counts, the results for `CCSC(=N)N` are -21.8% (inactive) and 0.66%.
Take `NCC(O)C1CCCCCCC1` (stereo not given): the inhibition (at 45 µM) is -4.78% (inactive) and the inhibition (inhibition, at 15 µM) stood at 1.99%.
Regarding `CC(C)(C)c1ccc(S(=O)(=O)/C=C/C#N)cc1`, the inhibition reads like this: (at 45 µM) -4.31% (inactive); (inhibition, at 15 µM) -2.91%.
With `CC(C)C[C@H](N)CSSC[C@@H](N)CC(C)C`, the inhibition (at 45 µM) was 0.5% (inactive) and the inhibition (inhibition, at 15 µM) was -0.82%.
`CC(C)C[C@H](NC(=O)[C@H](O)[C@H](N)Cc1ccccc1)C(=O)O`: the inhibition runs as follows: (at 45 µM) -1.92% (inactive); (inhibition, at 15 µM) -0.07%.
For the compound `Cn1c(=O)c2c(nc(/C=C/c3cccc(Cl)c3)n2C)n(C)c1=O`, the inhibition (at 45 µM) is 0.97% (inactive) and the inhibition (inhibition, at 15 µM) is -2.61%.
On the same counts, the results for `N#CC(=C(\N)Sc1ccccc1N)/C(C#N)=C(/N)Sc1ccccc1N` are -6.45% (inactive) and -2.12%.
Turning to `Nc1nc(N)c2nc(CNc3ccc(C(=O)NC(CCC(=O)O)C(=O)O)cc3)cnc2n1` (stereo not given), the inhibition was 1.53% (inactive) (at 45 µM) and -2.57% (inhibition, at 15 µM).
On the same counts, the results for `CSc1ccc2c(c1)N(CCC1CCCCN1C)c1ccccc1S2` (stereo not given) are 13.6% (inactive) and 10.5%.
On the same counts, the results for `CCCc1c(OCCCOc2ccc(OCC(=O)O)cc2)ccc(C(C)=O)c1O` are -1.06% (inactive) and 5.6%.
`COc1cc(=O)n(C)c2c(OCC(O)C(C)(C)O)cccc12` (stereo not given): the inhibition is, setting by setting: (at 45 µM) -4.43% (inactive); (inhibition, at 15 µM) 3.61%.
As for `CC[N+](C)(C)Cc1ccccc1Br`, the inhibition by setting is: (at 45 µM) -6.37% (inactive); (inhibition, at 15 µM) -2.6%.
Turning to `O=c1[nH]cnc2[nH]ncc12`, the inhibition by setting is: (at 45 µM) -22.8% (inactive); (inhibition, at 15 µM) -0.71%.
As for `N.N.N.N.N.N.N.N.N.N.N.N.N.N.O.O.[Cl-].[Cl-].[Cl-].[Cl-].[Cl-].[Cl-].[Ru+4].[Ru+5].[Ru+5]`, the inhibition by setting is: (at 45 µM) 100% [fluorescence artefact?] (active); (inhibition, at 15 µM) 99.8%.
With `Nc1c(S(=O)(=O)O)cc(Nc2ccc(Nc3nc(Cl)nc(Nc4ccc(S(=O)(=O)O)cc4)n3)c(S(=O)(=O)O)c2)c2c1C(=O)c1ccccc1C2=O`, the inhibition was 75.2% [fluorescence artefact?] (active) (at 45 µM) and 58.5% (inhibition, at 15 µM).
Consider `C[N+](C)(C)CC=O`, for which the inhibition (at 45 µM) is 0.73% (inactive) and the inhibition (inhibition, at 15 µM) was -1.9%.
For the compound `Nc1nc(SCc2ccc([N+](=O)[O-])cc2)c2ncn([C@@H]3O[C@H](CO)[C@H](O)C3O)c2n1` (stereo not given in full), the inhibition (at 45 µM) is -19.1% (inactive) and the inhibition (inhibition, at 15 µM) came to -4.91%.
Take `COc1cccc(OC)c1OCCNCC1COc2ccccc2O1` (stereo not given): the inhibition (at 45 µM) is 52.7% (inactive) and the inhibition (inhibition, at 15 µM) is -0.05%.
With `COC(=O)c1c(-c2cc(OC)c(OC)c(OC)c2)c2ccnc(OCc3ncccn3)c2c(=O)n1Cc1ccnc(C)c1`, the inhibition is, setting by setting: (at 45 µM) -0.01% (inactive); (inhibition, at 15 µM) 7.82%.
As to `Nc1nc2c(ncn2COC(CO)CO)c(=O)[nH]1`, the inhibition runs as follows: (at 45 µM) -3.37% (inactive); (inhibition, at 15 µM) -1.7%.
